We go through 13 compounds from PubChem BioAssay (NCI).

Test systems include SK-MEL-2 melanoma; EKVX NSCLC; UO-31 renal; TK-10 renal; ACHN renal; A498 renal; CCRF-CEM leukemia; MOLT-4 leukemia; CAKI-1 renal; SN12C renal.
Assay in all cases: NCI-60 one-dose screen, 48 h (100 = growth as untreated, 0 = no growth, -100 = all killed)
Common to all, as to details: 10 µM unless noted

“And” between values parts separate entries of the source, which are not always exact repeats. Equal values may be shown once. The panel holds about 83,000 compounds, 20% with a hit somewhere; the sample as a whole holds those more often.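 A percent growth of 40 corresponds to 60% growth inhibition; 0 means no net growth; -100 means all cells died. Active threshold: below 10.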 The source made the active and inactive calls.

Turning to `CC(=O)Nc1ccc(OC(C)=O)cc1`, the growth in the experiment with SK-MEL-2 melanoma was -16.6% (active) and 111% (inactive); in the experiment with EKVX NSCLC it was 49.5% (inactive) and 99.5% (inactive); in the experiment on UO-31 renal it was 21.8% (inactive) and 98.6% (inactive); in the experiment on TK-10 renal it was 42% (inactive) and 99.1% (inactive); with ACHN renal, 26.8% (inactive) and 110% (inactive); with A498 renal, -40.5% (active) and 65.6% (inactive). Further, the growth with CCRF-CEM leukemia was 6.69% (active) and 106% (inactive); in the experiment on MOLT-4 leukemia, 15.2% (inactive) and 117% (inactive).
As for `CCOC(=O)C1=CC(=O)CC(C)(C)O1`, the growth with SK-MEL-2 melanoma is 114% (inactive); in the experiment with EKVX NSCLC, 104% (inactive) and 126% (inactive); in the experiment with UO-31 renal, 92.5% (inactive) and 101% (inactive); in the experiment on TK-10 renal it was 96.1% (inactive) and 107% (inactive); with ACHN renal, 102% (inactive) and 106% (inactive); with CAKI-1 renal, 99.7% (inactive) and 104% (inactive). The growth in the experiment with A498 renal is 108% (inactive) and 105% (inactive); with CCRF-CEM leukemia it was 90% (inactive) and 104% (inactive); in the experiment on MOLT-4 leukemia, -47.2% (active) and 106% (inactive).
Take `Cc1c(O)nc(N)[nH]c1=O`: the growth was 123% (inactive) in the experiment with SK-MEL-2 melanoma; 106% (inactive) in the experiment with EKVX NSCLC; 82.9% (inactive) in the experiment with UO-31 renal; 126% (inactive) in the experiment with TK-10 renal; 108% (inactive) in the experiment on ACHN renal; 110% (inactive) with CAKI-1 renal. Besides, the growth with A498 renal is 109% (inactive); in the experiment with CCRF-CEM leukemia it was 90.1% (inactive); in the experiment with MOLT-4 leukemia it was 102% (inactive).
`O=C(c1ccccc1)C1(Br)CCCCC1`: the growth was 104% (inactive) in the experiment with SK-MEL-2 melanoma; 87.3% (inactive) in the experiment with EKVX NSCLC; 103% (inactive) in the experiment with TK-10 renal; 89% (inactive) with CAKI-1 renal; 102% (inactive) in the experiment on A498 renal; 97.5% (inactive) in the experiment on CCRF-CEM leukemia. Further, in the experiment on MOLT-4 leukemia, the growth is 103% (inactive).
As to `NCCSSC/C=C\CSSCCN`, the growth in the experiment with SK-MEL-2 melanoma is 113% (inactive); in the experiment with EKVX NSCLC, 123% (inactive); with UO-31 renal, 80% (inactive); in the experiment on TK-10 renal, 107% (inactive); in the experiment on ACHN renal, 110% (inactive); with CAKI-1 renal, 101% (inactive). Further, the figures for the growth in the experiment with A498 renal, with CCRF-CEM leukemia and with MOLT-4 leukemia were 88.9% (inactive), 95.8% (inactive) and 98% (inactive), respectively.
As for `CCN(CC)CCO/N=C1\CC(c2ccc(OC)c(OC)c2)Oc2ccccc21` (centres undefined), the growth with SK-MEL-2 melanoma is 104% (inactive); in the experiment on EKVX NSCLC, 96.3% (inactive); with UO-31 renal, 71.7% (inactive); with TK-10 renal, 86.9% (inactive); with ACHN renal it was 101% (inactive); in the experiment on CAKI-1 renal it was 83.3% (inactive). Besides, the growth is 112% (inactive) in the experiment on A498 renal, 93% (inactive) in the experiment on CCRF-CEM leukemia and 90.6% (inactive) in the experiment with MOLT-4 leukemia.
For `COc1ccc2oc3c(ccc[n+]3C)c(=O)c2c1`, the growth with SK-MEL-2 melanoma was 99.6% (inactive); in the experiment on EKVX NSCLC, 93.3% (inactive); in the experiment with UO-31 renal it was 91.9% (inactive); in the experiment with TK-10 renal, 97.6% (inactive); in the experiment on ACHN renal it was 99.1% (inactive); in the experiment with A498 renal, 95.7% (inactive). Further, the figures for the growth in the experiment on CCRF-CEM leukemia and in the experiment on MOLT-4 leukemia were 110% (inactive) and 103% (inactive), respectively.
For the compound `CN(C)c1ccc(C(=N)c2ccc(N(C)C)cc2)cc1`, the growth in the experiment with SK-MEL-2 melanoma was 22.1% (inactive) and 3.75% (active); in the experiment on EKVX NSCLC it was 58% (inactive) and 48.4% (inactive); in the experiment with UO-31 renal, 50.1% (inactive) and 37.5% (inactive); in the experiment on TK-10 renal, 37% (inactive) and 67% (inactive); with ACHN renal, 50.9% (inactive) and 49.9% (inactive); with CAKI-1 renal, 30.8% (inactive) and 19% (inactive). The growth was 15.2% (inactive) and -1.88% (active) in the experiment with A498 renal; 33.5% (inactive) in the experiment on CCRF-CEM leukemia; 29.2% (inactive) and 16.8% (inactive) in the experiment with MOLT-4 leukemia.
On to `CC1CC(O)CC(C)(C)C1.CC1CC(O)CC(C)(C)C1.CC1CC(O)CC(C)(C)C1.CC1CC(O)CC(C)(C)C1.[Ti]` (centres undefined), for which the growth in the experiment on SK-MEL-2 melanoma is 93.9% (inactive); with EKVX NSCLC, 93.6% (inactive); in the experiment with UO-31 renal, 79% (inactive); with TK-10 renal it was 104% (inactive); in the experiment with A498 renal it was 106% (inactive); with CCRF-CEM leukemia, 112% (inactive). Further, in the experiment with MOLT-4 leukemia, the growth is 98.8% (inactive).
For the compound `CCn1c2ccc(N(C)C)cc2c2cc(N(C)C)ccc21`, the growth with SK-MEL-2 melanoma is 104% (inactive); in the experiment on EKVX NSCLC, 88% (inactive); in the experiment on UO-31 renal, 94.5% (inactive); in the experiment with TK-10 renal, 118% (inactive); with ACHN renal, 99.9% (inactive); in the experiment with CAKI-1 renal, 98.4% (inactive). For the same compound, the results for the growth in the experiment on A498 renal, in the experiment with CCRF-CEM leukemia and in the experiment on MOLT-4 leukemia were 86.2% (inactive), 85.5% (inactive) and 96.9% (inactive), respectively.
For `Cc1ccc(C(=O)c2ccc(C)cc2)cc1`, the growth is 98.5% (inactive) and 98.1% (inactive) with SK-MEL-2 melanoma; 92.6% (inactive) and 101% (inactive) in the experiment on EKVX NSCLC; 76.9% (inactive) and 98.3% (inactive) with UO-31 renal; 101% (inactive) and 96.5% (inactive) in the experiment with TK-10 renal; 93.4% (inactive) with CAKI-1 renal; 96.4% (inactive) and 111% (inactive) with A498 renal. The growth with CCRF-CEM leukemia was 91.6% (inactive) and 93.3% (inactive); with MOLT-4 leukemia it was 82.5% (inactive) and 97.8% (inactive).
In the case of `CCOC(=O)NC(N)=O`, the growth was 98.7% (inactive) and 126% (inactive) with SK-MEL-2 melanoma; 103% (inactive) and 98.1% (inactive) with SN12C renal; 86.6% (inactive) and 95.3% (inactive) with UO-31 renal; 88.4% (inactive) with TK-10 renal; 100% (inactive) and 103% (inactive) with ACHN renal; 99.1% (inactive) and 101% (inactive) in the experiment with CAKI-1 renal. Moreover, the growth in the experiment with A498 renal is 101% (inactive) and 104% (inactive); in the experiment with CCRF-CEM leukemia, 99.2% (inactive) and 99.3% (inactive); in the experiment with MOLT-4 leukemia, 97.2% (inactive) and 106% (inactive).
Take `Cc1ccc(S(=O)(=O)n2ccnc2)cc1`: the growth was 96.7% (inactive) in the experiment on SK-MEL-2 melanoma; 90.7% (inactive) with EKVX NSCLC; 89.9% (inactive) in the experiment with UO-31 renal; 93% (inactive) with TK-10 renal; 104% (inactive) with ACHN renal; 96.5% (inactive) with A498 renal. Moreover, the growth in the experiment with CCRF-CEM leukemia was 120% (inactive); in the experiment with MOLT-4 leukemia, 138% (inactive).
